# Rab9 prom act: activates the Rab9 promoter; Huh7 Rab9 promoter-luciferase reporter, luminescence, 24 h; Potency, µM (doses to about 9.22 µM), without a hit: at the highest dose activation, negative = inhibition, most hits filed as activators; 320,000 tested, 2.8% active; AID 485297; note: % of control where 0% means no effect; nearly all actives have a fitted effect of over 60% in size
#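 Steps: seed 1500 Huh7 Rab9-luc cells per well, rest 2 h at 37 °C; add compound in DMSO; incubate 24 h; add luciferase reagent, 10 min ambient; read luminescence.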
# ELG1 DNA repair: blocks ELG1-dependent DNA repair in HEK293T cells; HEK293T ELG1-luciferase reporter, luminescence, 16 h; DNA damage induced by 5-fluorouridine; Potency, µM (series often up to 46.1 µM), for the others: at the top dose activity change, negative = inhibition, actives largely listed as inhibitors; 330,000 tested, 2.3% active; AID 504467; note: % is set by controls: 0 for no effect and ±100 for the full control effect; nearly all actives have a fitted effect of over 55% in size
#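 Cells (2,000 per well) received 5-fluorouridine plus test compound or DMSO and were incubated 16 hr at 37 °C, 5% CO2. Luciferase activity was read by luminescence 30 min after ONE-Glo addition; signal suppression marked inhibition of damage-induced ELG1 function.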
# SMN2 splice enh: increases expression of the SMN2 splice variant; HEK293 SMN2-luciferase splicing reporter, luminescence, 30-36 h; Potency, µM (series often up to 46.1 µM), inactives show at the top dose activity change, positive = activation, usual class: activators; 210,000 tested, 2.8% active; note: % of control where 0% means no effect; nearly all actives have a fitted effect of over 55% in size
#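 HEK293 cells carry an SMN2 […]–luciferase reporter in which exon 7 inclusion puts luciferase in frame. Cells were plated 10-12 h before compound addition, then incubated 30-36 h at 37C. ONE-Glo luminescence was read; sodium butyrate at 4.5 mM final served as control.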
# FLuc modulator: inhibits or activates purified firefly luciferase, miR-21 counter-screen | 360,000 tested, 6.9% active | AID 588342 | Potency, µM (titrated, usually from 57.5 µM), without a hit: top-dose activity change, negative = inhibition, actives largely listed as inhibitors | purified FLuc, Km substrates, luminescence inhibition | P08659;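 note: plate controls were vehicle for no effect and reference inhibitor for full effect; nearly all actives have a fitted effect of over 55% in size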
# Target sequence (P08659 whole entry, looked up): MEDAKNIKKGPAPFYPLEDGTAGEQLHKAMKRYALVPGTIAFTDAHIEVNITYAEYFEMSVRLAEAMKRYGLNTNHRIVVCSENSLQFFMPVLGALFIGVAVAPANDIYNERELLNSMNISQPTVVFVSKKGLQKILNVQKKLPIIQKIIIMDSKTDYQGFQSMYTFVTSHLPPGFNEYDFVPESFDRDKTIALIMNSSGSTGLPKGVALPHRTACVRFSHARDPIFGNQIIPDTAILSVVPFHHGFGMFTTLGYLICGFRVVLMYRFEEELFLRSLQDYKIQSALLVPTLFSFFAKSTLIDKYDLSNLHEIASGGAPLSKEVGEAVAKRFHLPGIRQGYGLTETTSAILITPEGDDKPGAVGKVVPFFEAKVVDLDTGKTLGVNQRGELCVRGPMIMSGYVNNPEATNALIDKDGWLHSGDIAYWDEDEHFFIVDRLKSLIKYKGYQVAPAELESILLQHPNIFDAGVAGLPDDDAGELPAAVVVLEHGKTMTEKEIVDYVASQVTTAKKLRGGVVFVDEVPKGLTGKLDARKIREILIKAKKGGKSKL
#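 Purified P. pyralis luciferase, 10 nM final, with Km-level 10 uM D-luciferin and 10 uM ATP in 50 mM Tris acetate pH 7.5, 10 mM Mg acetate, 0.01% Tween-20, 0.05% BSA; 6-point qHTS titration about 60 µM downward; luminescence read.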
# NPC1 prom act: activators of NPC1 promoter; Huh7 NPC1 promoter luciferase reporter, 24 h; Potency, µM (top dose mostly 9.22 µM), inactives show at the highest dose activation, most hits filed as activators; 320,000 tested, 2.4% active; AID 485313; note: % of control where 0% means no effect; nearly all actives have a fitted effect of over 60% in size
#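 Compounds in DMSO were transferred onto Huh7 NPC1-luciferase reporter cells pre-incubated 2 h; after 24 h at 37 °C, Amplite reagent was dispensed and luminescence recorded 10 min later.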
# ELG1 genotox: inducers of genotoxicity in HEK293T ELG1-luciferase cells; HEK293T ELG1-luciferase reporter, luminescence, 16 h; Potency, µM (doses to about 46 µM), for inactives: at the top dose activity change, positive = activation, hits mostly activators; 330,000 tested, 1.3% active; AID 504466; note: % of control where 0% means no effect; nearly all actives have a fitted effect of over 60% in size
#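 Luminescence read-out: rising ELG1-luciferase signal, reflecting elevated ELG1 protein under genetic stress, flags genotoxic compounds. Cells were treated for 16 hr at 37 °C before ONE-Glo detection.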
# Numbers without * were called inactive; ? = inconclusive; nt = no result given; [ ] = another dose, or the depositor's remark. Only some compounds are listed: those with a hit (about 9.2% of all), similar ones and a draw of the others. Calls come from the whole dose curve; as a rule, active = well fitted curve in the direction sought with a large enough effect; inconclusive = small, poorly fitted or top-dose-only effect, or another doubt; inactive = no such curve, though single readings can be large; an effect the other way counts as inactive or inconclusive. Potency is the fitted concentration of half-maximal effect.
SMILES,Rab9 prom act,ELG1 DNA repair,SMN2 splice enh,FLuc modulator,NPC1 prom act,ELG1 genotox
COc1cccc(-c2csc(N3CCN(C(=O)C4CCCCC4)CC3)n2)c1,2%,?,1%,-19%,-3%,-9%
Cc1c(OCC(F)(F)F)ccnc1CSc1nc2ccccc2[nH]1,?,?,-21%,12µM*,?,16%
Cc1ccc(N(C)S(=O)(=O)c2cccc(C(=O)N(C)Cc3cnn(-c4ccccc4)c3)c2)cc1,-5%,16µM*,nt,0%,-7%,-8%
OC1CCN(c2c3c(nc4cc(-c5cccc(F)c5)nn24)CCCC3)CC1,8%,?,29%,?,1%,0%
CCOC(=O)N/N=C/c1ccccc1OCc1ccc(Cl)cc1,-5%,3%,27%,15µM*,-2%,2%
COc1ccc(CNC(=O)CCc2cn(Cc3cc(C)ccc3C)c3ccccc23)cc1OC,nt,nt,nt,-3%,nt,nt
COC(=O)C(C)NC(=O)N1CCN(c2nnc(C)c3c(C)n(-c4ccc(Cl)cc4)nc23)CC1 (stereo not given),nt,nt,nt,0%,nt,nt
CCOC(=O)CN1C(=O)C(C)(C)Oc2ccc(C(=O)Nc3ccccc3OC)cc21,1%,18µM*,-2%,-3%,-1%,-9%
O=c1[nH]c(=O)n([C@H]2C[C@H](O)[C@@H](CO)O2)cc1Br,27%[46.1 µM],10%,10µM*,3%,6%[46.1 µM],12%
O=C1NN(c2cccc(Br)c2)C(=O)/C1=C/c1cccs1,5%,-10%,nt,9.5µM*,-1%,-1%
Nc1[nH]ncc1N=Nc1ccc(Cl)cc1,?,?,11%,13µM*,29%,18µM*
CN(c1ccccc1)S(=O)(=O)c1ccc(Cl)c(C(=O)Nc2ccncc2)c1,-7%,?,nt,nt,-8%,-7%
O=[N+]([O-])c1cccc(NN=Nc2ccccc2)c1,?,?,nt,11µM*,?,?
CN(C(=O)c1ccc(N2CCCCC2)c([N+](=O)[O-])c1)C1(C)CCS(=O)(=O)C1 (stereo not given),1%,-10%,nt,-5%,-3%,1%
O=C(COCc1cc(-c2ccc3c(c2)OCO3)on1)Nc1cc(C(F)(F)F)ccc1Cl,nt,nt,nt,-1%,nt,nt
Cc1c(NC(=S)N/N=C/c2ccc(O)cc2)c(=O)n(-c2ccccc2)n1C,0%,5%,10%,-12%,-7%,0%
CS(=O)(=O)NCc1ccc(C(=O)NCCOc2ccccc2)cc1,3.5µM*,?,11µM*,19µM*,4µM*,?
C/C(=C\c1ccccc1)C(=O)NCCc1ccccc1,0.71µM*,?,11µM*,3.4µM*,1.4µM*,4.6µM*
CN(CC(=O)Nc1ccc(Cl)cc1)CC(=O)Nc1cccc(Br)c1,0%,0%,nt,-1%,-1%,-3%
Cc1ccc(OCc2ccoc2C(=O)O)cc1C,-3%,?,3%,19µM*,0%,5%
O=C(N/N=C/c1cc([N+](=O)[O-])ccc1O)C1CC1,-1%,18µM*,nt,3%,-2%,-5%
Cc1ccccc1OCCN1C(=O)c2ccccc2C1=O,?,?,10%,19µM*,?,?
Cc1ccc(-c2cc(C(=O)N3CCN(c4ccc(F)cc4)CC3)c3ccccc3n2)o1,16%,0%,14%,3.4µM*,2%,-7%
COc1ccc(S(=O)(=O)N(Cc2ccccc2)Cc2nc3ccccc3c(=O)[nH]2)cc1,-1%,?,8%,2%,-2%,-4%
Cc1ccc(SCc2nc(-c3ccc(C(=O)NCc4ccccc4Cl)cc3)oc2C)cc1,nt,nt,nt,4%,nt,nt
SMILES,Rab9 prom act,ELG1 DNA repair,SMN2 splice enh,FLuc modulator,NPC1 prom act,ELG1 genotox
c1ccc(-c2nnc(-c3ccccn3)s2)nc1,0.089µM*,?,nt,1.3µM*,0.1µM*,?
CCOc1ccc2nc(NC(=O)c3cccnc3)sc2c1,0.89µM*,?,7.9µM*,1.5µM*,1.6µM*,?
Cc1ccc(-c2nc3sc(CCNC(=O)c4ccco4)c(C)n3n2)cc1,nt,nt,nt,13µM*,nt,nt
O=C(NCc1cccs1)c1cc2c(s1)CCCC2,?,?,11µM*,12µM*,?,21µM*
Nc1nn(-c2ccccc2)nc1C(=O)OCc1ccccc1F,15%,21%,15%,17µM*,1%,6%
COC(=O)C(Cc1c[nH]c2ccccc12)NC(=O)c1ccc2nc[nH]c2c1 (stereo not given),-2%,?,nt,2.4µM*,-3%,3%
Fc1ccc2ncc3c(-c4ccccc4)n[nH]c3c2c1,nt,nt,nt,-8%,nt,nt
CN(C)c1ccc(NC(=O)CSC2=Nc3ccccc3C3=NC(CCC(=O)NCc4cccs4)C(=O)N23)cc1 (stereo not given),nt,nt,nt,-1%,nt,nt
COc1ccc(/C=C/C(=O)c2ccccn2)cc1,0.89µM*,?,8%,0.38µM*,4µM*,?
Nc1nonc1C(=Nc1ccc(Br)cc1)NO,-3%,15%,-33%,5%,1%,5%
CCOc1ccc(Nc2nc(N)nc(CSC(=S)N3CCN(c4ccccc4)CC3)n2)cc1,0%,10µM*,nt,-10%,2%,-12%
CCOc1nc(NCc2ccco2)nc(Nc2ccc(OC)cc2)n1,2%,?,12%,?,-1%,8%
O=C(NCc1nc2ccccc2[nH]1)C1=C[C@@H](c2csc3ccccc23)C[C@@H](OCCCCO)O1,-1%,23µM*,nt,-6%,-8%,-10%
CCN1C(=O)c2ccccc2Sc2ccc(NC(=O)N3CCN(c4cc(C)ccc4C)CC3)cc21,nt,nt,nt,-6%,nt,nt
NC(=O)C1CCN(c2ncnc3c(-c4ccccc4)nsc23)CC1,3.5µM*,?,12%,11µM*,3.5µM*,13%
CC(C)c1nn2c(=O)cc(COC(=O)c3ccccc3NC(=O)COc3ccccc3)nc2s1,nt,nt,nt,21µM*,nt,nt
Cc1ccc(C(=O)Nc2c(C(=O)NCc3ccc(Cl)cc3)sc3nc(C)cc(C)c23)cc1,nt,nt,10%,-2%,nt,nt
Brc1cc2c(cc1Br)OCCOCCOCCOCCO2,-2%,-9%,-9%,2%,-2%,-14%
CC(NC(=O)OCc1ccccc1)C(=O)Oc1cc2oc(=O)cc(-c3ccccc3)c2cc1Cl (stereo not given),6%,21µM*,-30%,1%,3%,-9%
COC(=O)c1ccc(COc2ccccc2/C=N/NC(=O)c2cccnc2)cc1,0%,?,-5%,21µM*,-3%,6%
Cc1c(C(=O)Nc2ccccc2Cl)oc2ccc(S(=O)(=O)N3CCCCC3)cc12,nt,nt,nt,-2%,nt,nt
O=C(Cc1ccccc1)Nc1ccc(NC(=O)c2ccccc2)nc1,2.2µM*,?,nt,?,2.8µM*,?
COCc1cc(C)nc(SCC(=O)Nc2nc(C)cs2)c1C#N,0.71µM*,?,nt,12µM*,0.63µM*,?

# Source: PubChem
